Shown are actives, neighbours in structure and some others; about 10% of the full set was active somewhere.
Lmaj promast – Leishmania major promastigote growth inhibition, primary screen; inhibition, % at 10 µM; Leishmania major promastigotes, resazurin fluorescence viability; actives 9% (n = 200,000); in the data active = inhibition above about 50%;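 note: promastigotes grown with compound for 44 hours at 28 °C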
ROMK primary – ROMK potassium channel modulators, primary screen, cell-based, thallium flux, MLSMR library; ATP-sensitive inward rectifier potassium channel 1 (Homo sapiens), P48048; Tet-inducible ROMK, thallium flux fluorescence; actives lie on both sides; B-score at 10 µM; actives 2% (n = 130,000); AID 1918, 2009;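 active = signal ratio slope over the read window, or its plate-corrected B-score, at least 3 SD from the plate mean, either direction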;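 note: B-score of the F/F0 ratio slope over 7 to 12 s after thallium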
Target sequence (P48048 whole entry, looked up): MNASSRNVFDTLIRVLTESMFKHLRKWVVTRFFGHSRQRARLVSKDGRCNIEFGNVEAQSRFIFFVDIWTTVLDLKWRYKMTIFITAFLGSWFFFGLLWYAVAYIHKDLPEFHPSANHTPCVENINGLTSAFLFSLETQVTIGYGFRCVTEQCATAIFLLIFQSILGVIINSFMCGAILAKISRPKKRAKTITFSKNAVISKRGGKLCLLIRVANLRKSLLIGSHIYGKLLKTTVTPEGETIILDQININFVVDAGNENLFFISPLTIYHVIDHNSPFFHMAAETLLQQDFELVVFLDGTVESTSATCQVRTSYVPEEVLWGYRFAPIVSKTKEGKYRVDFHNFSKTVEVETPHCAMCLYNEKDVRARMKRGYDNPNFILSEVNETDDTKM
p97 inhibitor – inhibitors of human p97 ATPase, primary screen, biochemical; Transitional endoplasmic reticulum ATPase (Homo sapiens), P55072; recombinant p97 ATPase, Kinase-Glo ATP luminescence, 3 h; actives 0.42% (n = 220,000); AID 1481, 2009; inhibition, % at 8 µM; in the data active = inhibition above about 15%;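 note: 0% = DMSO vehicle and 100% = wells lacking enzyme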
INS promoter inh – inhibitors of insulin promoter-driven GFP, primary screen, imaging, TRM-6 cells (human fetal islet line), eGFP reporter, cell count; reporter expression induced with tamoxifen; inhibition, % at 2 µM; actives 0.9% (n = 130,000);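 active = inhibition above the mean plus 3 SD, with well images judged a real hit on visual review, cut at about 60% in these data, passing the limit was not always enough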
PTEN del growth – growth suppression of PTEN-null HCT116, primary screen, cell-based, CellTiter-Glo; viability, % at 10 µM; actives 1.2% (n = 140,000); AID 827, 2007; HCT116 PTEN-null viability, 60 h; hits give low values;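 active = viability at or below a set limit, 4 SD under the median of all tested compounds, cut at about 3.7% in these data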;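 note: PTEN knockout HCT116 line with beta catenin targeted HCT116 as companion control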
HCT116 bCat-KO – primary screen for growth suppressors in beta-catenin knockout HCT116 cells (colon tumor, human); AID 818, 2007; viability, % at 10 µM; HCT116 beta-catenin knockout viability, CellTiter-Glo, 60 h; hits give low values; actives 1.5% (n = 140,000);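 active = viability at or under a set limit, the compound median less 4 SD, cut at about 6% in these data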;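 note: 0% = Hyamine 1622 control at 20 µM and 100% = untreated cell control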
* hit, by the source's call.

For O=C1CC(Cc2ccccc2)C(=O)N1CCc1ccc2c(c1)OCO2 (stereo unspecified) the results were Lmaj promast 100*, ROMK primary -0.57, p97 inhibitor 1, INS promoter inh -26, PTEN del growth 97 and HCT116 bCat-KO 93.
Cc1ccc(-c2nc3ccccc3s2)cc1NC(=S)NC(=O)c1cccc2ccccc12 was read as Lmaj promast 19, p97 inhibitor 7, INS promoter inh -31, PTEN del growth 1.7* and HCT116 bCat-KO 1.3*.
`CC1Sc2ccccc2N(CC(=O)N(C(C)C)C(C)C)C1=O` (stereo unspecified) gave Lmaj promast -2, ROMK primary 0.059, p97 inhibitor 0, INS promoter inh -11, PTEN del growth 93 and HCT116 bCat-KO 98.
`c1ccc2c(Nc3ccc4c(c3)OCCO4)c3c(nc2c1)CCC3` gave Lmaj promast 88*, ROMK primary 0.99 and p97 inhibitor 6.
For CC(=O)Nc1ccc(N=Nc2ccc(O)cc2)cc1 the results were Lmaj promast 52*, ROMK primary -2.2, p97 inhibitor 4, INS promoter inh 21, PTEN del growth 85 and HCT116 bCat-KO 89.
CCN(CC)S(=O)(=O)c1cc([N+](=O)[O-])ccc1NNC(=O)Nc1ccccc1OC was read as Lmaj promast 80*, p97 inhibitor -1, INS promoter inh -43, PTEN del growth 80 and HCT116 bCat-KO 81.
`Cc1snc(SCC(=O)c2ccc(Cl)cc2)c1C#N` gave Lmaj promast 99*, p97 inhibitor 4, INS promoter inh 4, PTEN del growth 82 and HCT116 bCat-KO 74.
`CCOC(=O)CSc1nc(C)cc(C)c1C#N` gave Lmaj promast -2, p97 inhibitor 1, INS promoter inh inactive, PTEN del growth 103 and HCT116 bCat-KO 101.
COc1ccc2[nH]c3c(NCc4ccco4)ncnc3c2c1 was read as Lmaj promast 51*, p97 inhibitor 4, INS promoter inh 32, PTEN del growth 15 and HCT116 bCat-KO 20.
For COc1ccc(C(=O)NNC(=O)Cc2ccc(-c3ccccc3)cc2)cc1OC the results were Lmaj promast 17, ROMK primary -0.26, p97 inhibitor 3, PTEN del growth 87 and HCT116 bCat-KO 89.
For O=C(NNS(=O)(=O)c1ccc(F)cc1)C1CCN(Cc2cccc(F)c2)CC1 the results were Lmaj promast 86*, ROMK primary 1.1, p97 inhibitor 0 and INS promoter inh -36.
O=C(Nc1nccs1)c1cccc(N2C(=O)c3cccc4c([N+](=O)[O-])ccc(c34)C2=O)c1 was read as Lmaj promast 73*, ROMK primary -1.2, p97 inhibitor -1, INS promoter inh -2, PTEN del growth 1.5* and HCT116 bCat-KO 1.7*.
`CS(=O)(=O)N(CC(=O)Nc1ccccc1C(=O)N1CCOCC1)c1ccc(Cl)cc1` gave p97 inhibitor 6.
For Cc1ccc(-n2nc(C)c(NC(=O)CCl)c2C)cc1C the results were Lmaj promast 56*, ROMK primary -0.61, p97 inhibitor 1, INS promoter inh -479, PTEN del growth 6 and HCT116 bCat-KO 7.
NC(=O)c1ccccc1NC(=O)c1ccccc1S(=O)(=O)c1ccccc1[N+](=O)[O-] was read as Lmaj promast 65*, ROMK primary 0.11, p97 inhibitor -2, INS promoter inh 31, PTEN del growth 91 and HCT116 bCat-KO 93.
For Cc1cc(-c2csc(NC(=O)c3ccc(C#N)cc3)n2)c(C)n1Cc1ccco1 the results were Lmaj promast 51*, ROMK primary -0.015, p97 inhibitor 2, INS promoter inh 7, PTEN del growth 94 and HCT116 bCat-KO 92.
For CCOC(=O)c1c(NC(=O)CSc2cccc[n+]2[O-])sc(C(=O)Nc2ccccc2)c1C the results were Lmaj promast 2, ROMK primary -0.99, p97 inhibitor 3 and INS promoter inh 50.
Screening Cc1nn(-c2ccccc2)nc1CNC(=O)C1CCC1 returned p97 inhibitor -2.
Screening Cc1cc(/C=C2/SC(=S)N(c3ccc([N+](=O)[O-])cc3)C2=O)c(C)n1-c1cccnc1 returned Lmaj promast 91*, ROMK primary -0.82, p97 inhibitor 5, INS promoter inh -119, PTEN del growth 15 and HCT116 bCat-KO 12.
For COc1ccc(-n2c(C)cc(/C=C3\SC(=S)N(Cc4ccco4)C3=O)c2C)cc1 the results were Lmaj promast 68*, ROMK primary -0.13, p97 inhibitor 0, INS promoter inh -245, PTEN del growth 83 and HCT116 bCat-KO 81.
`Cc1ccc(NC(=O)COC(=O)/C=C/c2c(C)nn(-c3ccc(F)cc3)c2Cl)cc1F` gave Lmaj promast -9, ROMK primary 0.16, p97 inhibitor 5, PTEN del growth 90 and HCT116 bCat-KO 79.
Screening CC(=O)n1cc([C@H]2C=C(C(=O)N3CCN(Cc4ccccc4)CC3)O[C@@H](OCCCCO)C2)c2ccccc21 returned Lmaj promast 11 and p97 inhibitor -2.
CCOc1ccc(NC(=O)CC2C(=O)N(c3ccc(OC)cc3)C(=S)N2Cc2ccccn2)cc1 (stereo unspecified) was read as Lmaj promast 80*, ROMK primary 0.76 and p97 inhibitor 4.
Screening CC(=O)N1CCN(Cc2nc(C(c3ccccc3)c3ccccc3)no2)CC1 returned Lmaj promast -1, ROMK primary 0.73, p97 inhibitor -1 and INS promoter inh -14.
CCOC(=O)c1cnc2c(Cl)cc(Cl)cc2c1NCCOCCO was read as Lmaj promast 96*, p97 inhibitor -3, PTEN del growth 62 and HCT116 bCat-KO 75.
`CCCOc1ccc(NC(=O)CC2C(=O)N(CC)C(=S)N2Cc2cccs2)cc1` (stereo unspecified) gave Lmaj promast 25, p97 inhibitor -7, INS promoter inh 0, PTEN del growth 48 and HCT116 bCat-KO 42.
For S=C(NC12CC3CC(CC(C3)C1)C2)N1CCCC1 the results were Lmaj promast 53*, ROMK primary 0.48, p97 inhibitor 2, INS promoter inh -8, PTEN del growth 96 and HCT116 bCat-KO 96.
COc1ccc(CNC(=O)c2ccc3c(c2)NC(=O)C(C)S3)cc1 (stereo unspecified) was read as p97 inhibitor 6.
`NC(=O)CSc1ncc(-c2ccc([N+](=O)[O-])cc2)[nH]1` gave Lmaj promast -2, ROMK primary -1.2, p97 inhibitor 5 and INS promoter inh 21.
Screening CCCOC(=O)c1cccc(NC(=O)c2cccnc2)c1 returned Lmaj promast 2, p97 inhibitor 1, INS promoter inh -12, PTEN del growth 104 and HCT116 bCat-KO 102.
For COc1ccc2cc(/C(C)=N/NC(=O)c3cc(-c4cccnc4)nc4ccccc34)ccc2c1 the results were Lmaj promast -5, ROMK primary 0.61, p97 inhibitor 6, INS promoter inh -40, PTEN del growth 95 and HCT116 bCat-KO 91.
For OCC1(CCCc2ccccc2)CCN(C2CCSCC2)CC1 the results were Lmaj promast 84*, ROMK primary -0.61 and p97 inhibitor -3.
Screening Cc1ccsc1/C=N/NC(=O)c1ccccn1 returned Lmaj promast 60*, ROMK primary 0.97, p97 inhibitor -10, INS promoter inh 19, PTEN del growth 83 and HCT116 bCat-KO 80.
